# Compound activity as filed in PubChem.
# Shown are actives, neighbours in structure and some others; about 19% of the full set was active somewhere.
# TGFb SMAD3 inh = blocks TGF-b signaling; HepG2 CAGA-GFP TGF-b/SMAD3 reporter, GFP fluorescence, 18 h; TGF-beta stimulated, 500 pg/mL final; Potency, µM (highest dose often 46.1 µM), for the others: top-dose activity, negative = inhibition, usual class: inhibitors; 1.2% of 410,000 active; AID 588855; further: potency means the concentration at half of the fitted maximal effect; on the % scale 0 is the no-effect control and ±100 the full control effect; nearly all actives have a fitted effect of over 65% in size
#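 TGF-beta reporter screen: HEPG2 CAGA-GFP, 1% FBS, 500 pg/mL TGF-beta final, 18 h; per-cell GFP summed per well; curves fitted and categorized by class.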
# DT40 TDP1 CPT = growth inhibition of DT40 Tdp1-/-;hTDP1 cells with camptothecin (screen for TDP1 inhibitors) | chicken DT40 Tdp1-/-;hTDP1 cells + 20 nM CPT, ATP luminescence, 48 h | Potency, µM (highest dose often 46.2 µM), inactives show at the highest dose activity change, negative = growth inhibition, usual class: inhibitors | 12% of 420,000 active | AID 686979; further: potency means the concentration at half of the fitted maximal effect; on the % scale 0 is the no-effect control and ±100 the full control effect; nearly all actives have a fitted effect of over 55% in size
#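 Chicken DT40 Tdp1-/- cells complemented with human TDP1, 400 cells/well, exposed to compounds plus 20 nM camptothecin for at least 48 h at 37 C; viability read as ATP content by CellTiter-Glo luminescence.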
# IL-1B inflam inh = inflammasome signaling inhibition, IL-1 beta readout; THP-1 LPS/ATP IL-1B secretion, AlphaLISA, 16 h; hits give low values; activity change, % at 57.5 µM; 4.7% of 360,000 active; AID 743279; in the data active means activity change below about -50%; inconclusive means mostly about -30% to -49%; further: on the % scale 0 is the no-effect control and ±100 the full control effect
#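 Secreted IL-1B measured by AlphaLISA bead assay after 16 h compound exposure of THP-1 cells; compounds (final up to 57.5 uM) added 1 h before LPS (250 ng/mL) and ATP (1.25 mM) stimulation; lower signal means less secretion.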
# DT40 TDP1 no CPT = qHTS for Inhibitors of human tyrosyl-DNA phosphodiesterase 1 (TDP1): qHTS in cells in absence of CPT. 15% of 420,000 active. Potency, µM (highest dose often 46.2 µM), for the others: at the top dose activity change, negative = growth inhibition, hits mostly inhibitors. DT40 Tdp1-/- hTDP1 cells, no CPT, ATP luminescence, 48 h; further: potency means the concentration at half of the fitted maximal effect; on the % scale 0 is the no-effect control and ±100 the full control effect; nearly all actives have a fitted effect of over 55% in size
#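 Compound effects on proliferation are scored in DT40 Tdp1-/-;hTDP1 cells in the absence of CPT. ATP levels (CellTiter-Glo luminescence) are recorded after a ≥48 hr, 37 °C incubation.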
# HepG2 viability = HepG2 cytotoxicity, counter-screen for TGF-b inhibitors. Potency, µM (titrated, usually from 46.1 µM), without a hit: top-dose activity change, negative = cytotoxicity, actives largely listed as cytotoxic. AID 588856. 0.76% of 410,000 active. HepG2 CAGA-GFP viability, ATP luminescence, 18 h; further: potency means the concentration at half of the fitted maximal effect
#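 CellTiter-Glo luminescence gave cytotoxicity after 18 hours at 37 degrees C. The cells were HepG2 CAGA-GFP in 1% FBS DMEM, stimulated with 500 pg/mL TGF-beta after compound addition. %Activity was normalised to no-cell wells (complete cell-killing) and DMSO (no toxicity), and curves were fitted and classified.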
# TDP1 block = inhibitors of human tyrosyl-DNA phosphodiesterase TDP1 | Q9NUW8 | recombinant TDP1, AlphaScreen DNA substrate cleavage | Potency, µM (series often up to 130 µM), for the others: at the highest dose activity change, negative = inhibition, hits mostly inhibitors | 0.28% of 350,000 active; further: potency means the concentration at half of the fitted maximal effect; on the % scale 0 is the no-effect control and ±100 the full control effect; nearly all actives have a fitted effect of over 40% in size
# Target sequence (Q9NUW8 whole entry, looked up): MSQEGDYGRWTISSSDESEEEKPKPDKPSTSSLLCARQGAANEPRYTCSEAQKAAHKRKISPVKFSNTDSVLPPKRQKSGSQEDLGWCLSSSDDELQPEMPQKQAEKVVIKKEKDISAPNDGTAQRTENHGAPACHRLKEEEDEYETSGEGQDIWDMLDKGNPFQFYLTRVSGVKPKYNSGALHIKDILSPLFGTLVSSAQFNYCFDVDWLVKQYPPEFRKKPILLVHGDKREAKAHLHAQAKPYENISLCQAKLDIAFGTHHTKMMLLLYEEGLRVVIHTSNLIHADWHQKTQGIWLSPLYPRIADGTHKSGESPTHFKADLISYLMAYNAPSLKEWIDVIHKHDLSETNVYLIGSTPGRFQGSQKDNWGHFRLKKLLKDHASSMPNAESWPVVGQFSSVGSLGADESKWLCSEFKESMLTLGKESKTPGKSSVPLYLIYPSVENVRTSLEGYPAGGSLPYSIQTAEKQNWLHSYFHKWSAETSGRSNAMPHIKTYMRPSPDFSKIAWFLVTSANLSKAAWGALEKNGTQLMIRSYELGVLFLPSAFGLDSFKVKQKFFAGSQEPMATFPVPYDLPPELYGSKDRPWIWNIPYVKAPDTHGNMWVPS
#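 Recombinant E. coli-expressed Tdp1 (1 nM) preincubated with compound 15 min at RT, then 5'-biotin/3'-phosphotyrosine-FITC DNA substrate (15 nM) added for 5 min. AlphaScreen beads (10 ug/ml) added, 10 min RT; tyrosine-FITC cleavage read as signal loss.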
# Active calls of the source: *; ? = inconclusive; nt = not tested or not shown; [ ] = dose if it differs, or a comment. Unless noted, the call rests on the fitted dose curve; in most records, active means well fitted curve in the direction sought with a large enough effect; inconclusive means small, poorly fitted or top-dose-only effect, or another doubt; inactive means no such curve, though single readings can be large; an effect the other way counts as inactive or inconclusive.
SMILES,TGFb SMAD3 inh,DT40 TDP1 CPT,IL-1B inflam inh,DT40 TDP1 no CPT,HepG2 viability,TDP1 block
COc1ccc(-c2cc(=O)oc3c(C)c(OC(C)C(=O)NCc4ccccn4)ccc23)cc1 (centres undefined),-10%,?,-9,26µM*,-4%,nt
Cc1cccc(N(Cc2ccccc2)C(=O)Cc2ccc(S(=O)(=O)N3CCOCC3)s2)c1,-18%,?,-4,23µM*,0%,4%
COc1cc(/C=N/NC(=O)c2cc(-c3ccc4c(c3)OCO4)n[nH]2)ccc1O,45%,?,-154*,?,-1%,3%
Cc1ccc(C)c(-c2nnc(NC(=O)Cc3ccc(F)cc3)o2)c1,-3%,12µM*,-11,10µM*,-19%,3%
C/C(=C\c1ccccc1)C(=O)N1CCN(c2cccc(C(F)(F)F)c2)CC1,?,6%,-65*,-8%,-31%,1%
COc1cc(C(O)c2nc(-c3ccncc3)cs2)ccc1F (centres undefined),1%,?,-9,23µM*,-4%,nt
CCN(CC)S(=O)(=O)c1ccc2[nH]c(=O)cc(C(=O)NCC3CCCO3)c2c1 (centres undefined),2%,36%,29,7%,1%,-6%[0.505 µM]
COC(=O)c1ccc(Oc2ccc3nnc(C)n3n2)cc1,-8%,-5%,-14,-6%,4%,2%
CCc1nc2ccc(C(=O)N3CCN(c4ccccc4)CC3)cn2c1N(C)CCCc1ccccc1,?,13µM*,-4,16µM*,16µM*,nt
Cc1ccc(Sc2cnccc2C#N)cc1,-1%,-24%,-10,-10%,2%,nt
COc1cccc(NC(=O)c2ccc(-c3nc(COc4ccccc4)c(C)o3)cc2)c1,?,?,nt,?,-36%,3%
O=C(NCCC1=CCCCC1)c1cccc(S(=O)(=O)N2CCCCC2)c1,-22%,?,0,23µM*,0%,-6%
CCOc1ccc(NC(=O)Cn2cc(C(=O)c3ccc(CC)cc3)c(=O)c3cc4c(cc32)OCO4)cc1,-16%,?,nt,?,-1%,1%
CSc1nc(N)nc2c1ncn2CC(=O)NCc1ccccc1,-1%,?,41,?,-1%,1%
COCCn1c(SCC(=O)N2CCc3ccccc32)nc2c(c1=O)SC(C)C2 (centres undefined),-9%,?,-4,?,-31%,nt
N.N.O=C(O)C1(C(=O)O)CCC1.[Pt],nt,2%,nt,-6%,nt,nt
CCOc1cc(-c2nc(-c3ccccc3)c(-c3cc([N+](=O)[O-])ccc3C)[nH]2)ccc1O,?,?,-14,23µM*,-12%,10%
Cc1ccccc1Cn1c(C)c(CNCc2ccccc2)c(C(=O)O)c1C,-14%,-1%,nt,-28%,-2%,5%
Cc1c(-c2ccc(OCc3ccccc3)cc2)nc2ccccc2c1C(=O)O,9%,-5%,55,10%,4%,nt
COc1ccc(C(=O)Nc2cccc(-c3nc4cccnc4s3)c2C)c(OC)c1,-17%,21µM*,nt,12µM*,0%,0%
Cc1ccc(C)c(S(=O)(=O)Nc2ccc(-n3cnnn3)cc2)c1,-5%,?,9,?,-30%,2%
COc1ccccc1Cc1c(-c2ccc(Cl)cc2)nc2c(C)cc(Br)cn12,14µM*,6.5µM*,0,7.3µM*,13µM*,nt
CCc1nn2c(-c3ccco3)ccnc2c1-c1ccc(F)cc1,32%,?,nt,?,7%,-2%
CC(=O)Nc1cccc(-c2ccnc3c2CC(C)(C(=O)NC(C)C)O3)c1 (centres undefined),21%,?,15,-18%,21%,nt
